TRHR PAM: allosterically enhances the human TRH receptor | P34981 | TRHR cells, fluo-8 calcium fluorescence, EC20 TRH enhancement | enhancement, % at 2 µM | 360,000 compounds, 0.66% hits; in the data active = enhancement above about 30%; also: 0% is about no effect
Target sequence (P34981 whole entry, looked up): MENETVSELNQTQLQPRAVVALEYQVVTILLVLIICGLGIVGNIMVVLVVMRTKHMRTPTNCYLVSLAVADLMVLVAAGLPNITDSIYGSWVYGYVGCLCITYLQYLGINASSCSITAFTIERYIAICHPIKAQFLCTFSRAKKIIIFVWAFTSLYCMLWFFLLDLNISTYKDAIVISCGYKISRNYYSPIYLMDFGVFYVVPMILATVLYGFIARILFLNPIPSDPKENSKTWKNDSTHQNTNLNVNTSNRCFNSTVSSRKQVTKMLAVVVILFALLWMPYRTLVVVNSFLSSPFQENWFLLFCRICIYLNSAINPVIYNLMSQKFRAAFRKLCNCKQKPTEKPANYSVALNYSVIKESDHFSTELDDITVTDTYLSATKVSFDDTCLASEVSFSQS
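Enhancer read-out: after compound pinning and an initial kinetic agonist-mode read, an EC20 of TRH (10 nM final) was injected and fluo-8 calcium signal (Ex 480/Em 530) followed at 1 s/cycle for 100 cycles in TRHR-expressing cells.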
D1 antag: antagonists of human D1 dopamine receptor; HEK293 TREx D1 cells, calcium flux, dopamine EC80; active compounds read low; AID 504652; 360,000 compounds, 3.2% hits; P21728; activity change, negative = inhibition, % at 10 µM; in the data active = activity change below about -30%; also: % is scaled to controls: 0 for no effect and ±100 for the full control effect
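Cells carrying a force-coupled, tetracycline-inducible human D1 receptor report calcium flux. Each well gets a 10 s baseline, compound with 180 s monitoring, then an EC80 dopamine stimulus with a second 180 s kinetic read.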
D1 PAM: human D1 dopamine receptor positive modulation; 360,000 compounds, 0.036% hits; HEK293 TREx D1 cells, calcium flux, dopamine EC20 potentiation; P21728; potentiation, % at 10 µM; AID 504651; in the data active = potentiation above about 30%; also: 0% is about no effect
LDHA inh: inhibitors of human lactate dehydrogenase A; 480,000 compounds, 0.15% hits; purified LDHA, NADH/diaphorase-resazurin fluorescence; active compounds read low; activity change, % (values are at about 110 or 230 µM); in the data active = activity change below about -30%;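 also: plate controls were DMSO wells for no effect and wells without enzyme for full effect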
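Remaining NADH was detected by diaphorase (0.133 mg/mL) converting 37 µM resazurin to fluorescent resorufin, read at 0 and 20 minutes. The preceding 5-minute room-temperature reaction used 2 nM LDHA, 0.2 mM sodium pyruvate and 0.06 mM NADH at pH 7.4.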
D1 ag: agonists of human D1 dopamine receptor | P21728 | 360,000 compounds, 1% hits | HEK293 T-REx D1 cells, calcium flux, agonist mode | activation, % at 2 µM; also: 0% is about no effect
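Agonism was scored from calcium flux recorded over 180 s (1 read/s) after pintool compound addition, following a 10-cycle baseline. Cells were inducible force-coupled HEK293 TREx D1, plated overnight at 30 C and loaded with no-wash calcium dye.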
TRHR agonist: activates the human TRH receptor | TRHR cells, calcium flux fluo-8, FDSS agonist mode | activation, % at 2 µM | 360,000 compounds, 0.18% hits | AID 493084; also: 0% is about no effect
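Read-out: compound-evoked intracellular calcium rise in TRHR cells, fluo-8 dye, kinetic FDSS fluorescence at 1 s/cycle following a 10-cycle baseline. Cells cultured overnight before dye loading (30 min–1.5 h, RT).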
Numbers without * were called inactive; ! = not active in a repeat. In the library only some 3.6% were active in any assay of this set; here they are far more common. Rule as the data show it, unless noted: active = activation above about 30%; inactive = the rest.

Results for O=c1c2ccccc2sn1-c1ccc(Cl)cc1 ?
LDHA inh: -51.8*

How did O=[N+]([O-])c1cn(-c2nc(-c3ccco3)cc(C(F)(F)F)n2)cn1 do in these assays?
TRHR PAM: -2.9; D1 PAM: -1.4; LDHA inh: -9.4; D1 ag: 62.3*; TRHR agonist: 0.7

What do the screens show for `COc1ccccc1N(CC(=O)N/N=C(\C)c1cccc(Br)c1)S(C)(=O)=O`?
TRHR PAM: -3.4; D1 antag: -30.2*; D1 PAM: -5.8; LDHA inh: -2.2; D1 ag: 0.4; TRHR agonist: -0.5

Results for Cc1cc(=O)oc2cc(NC(=O)N(C)Cc3ccc(Br)cc3)ccc12 ?
LDHA inh: 3.2

How did Cc1cc(NC(=O)COC(=O)C2(c3ccc(Cl)cc3)CC2)no1 do in these assays?
LDHA inh: 0.2

What do the screens show for `NNC(=O)c1sccc1OCc1ccc(F)cc1`?
TRHR PAM: -12.5; D1 antag: 15.4; D1 PAM: -8.2; LDHA inh: -1.4; D1 ag: 5.5; TRHR agonist: -0.1

What do the screens show for `COc1ccc(C(=O)N/N=C/c2sc3ccccc3c2O)cc1`?
TRHR PAM: -3.2; D1 antag: 3.0; D1 PAM: -1.8; LDHA inh: 8.0; D1 ag: 22.5; TRHR agonist: 7.2

What do the screens show for `Cn1c(=NC(=O)C2CC2)sc2cccc(F)c21`?
TRHR PAM: 1.0; D1 antag: -40.5*; D1 PAM: -6.5; LDHA inh: -1.8; D1 ag: 2.9; TRHR agonist: -0.3

Results for COc1ccc(CCN2C(=S)N(C)C(=O)C2CC(=O)Nc2ccc(OC)cc2)cc1 (stereo unspecified) ?
TRHR PAM: 3.0; D1 antag: -11.5; D1 PAM: -4.0; LDHA inh: 2.5; D1 ag: 7.5; TRHR agonist: 1.3

What do the screens show for `COc1cc(C(=O)N2CCN(C(=O)C3CC3)CC2)cc(OC)c1OC`?
TRHR PAM: 3.5; D1 antag: -42.1*; D1 PAM: -19.4; LDHA inh: -4.4; D1 ag: 0.6; TRHR agonist: 0.2

What do the screens show for `CCS(=O)(=O)c1ncc(Cl)c(C(=O)Nc2ccc(S(=O)(=O)N(C)c3ccccc3)cc2)n1`?
TRHR PAM: -10.6; D1 antag: -60.7*!; D1 PAM: -18.1; LDHA inh: -7.7; D1 ag: 1.7; TRHR agonist: 0.7

What do the screens show for `COc1ccccc1-c1nc(NC(C)=O)n[nH]1`?
TRHR PAM: 0.3; D1 antag: 1.1; D1 PAM: 1.4; LDHA inh: -4.0; D1 ag: 1.1; TRHR agonist: 0.2

How did COc1ccc(Nc2ccc(NC(=O)Cn3cnc4c3c(=O)n(C)c(=O)n4C)cc2)cc1 do in these assays?
LDHA inh: 3.4

How did CC(=O)NC1=NN(C(C)=O)C(C)(c2cccnc2)S1 (stereo unspecified) do in these assays?
TRHR PAM: 3.1; D1 antag: -46.3*; D1 PAM: -2.5; LDHA inh: -7.0; D1 ag: 6.9; TRHR agonist: 0.0

What do the screens show for `CC1CCN(C(=O)Cn2c(=O)oc3cc(S(=O)(=O)N4CCCCC4)ccc32)CC1`?
TRHR PAM: -0.2; D1 antag: -9.9; D1 PAM: 48.5*!; LDHA inh: -13.1; D1 ag: 2.3; TRHR agonist: 0.2

How did CCCCNC(=S)Nc1ccc([N+](=O)[O-])cc1 do in these assays?
TRHR PAM: -8.9; D1 antag: -33.0*; D1 PAM: -6.2; LDHA inh: -6.4; D1 ag: 19.4; TRHR agonist: 0.6

What do the screens show for `Cc1cnc2c(S(=O)(=O)N3CCCCC3)cccc2c1`?
LDHA inh: -4.9

How did CCCCOC(=O)NC(NCC(O)c1ccccc1)(C(F)(F)F)C(F)(F)F (stereo unspecified) do in these assays?
TRHR PAM: -2.7; D1 antag: -7.4; D1 PAM: -2.9; LDHA inh: 0.6; D1 ag: 0.9; TRHR agonist: -0.2

Results for Cc1ccc(-c2cc(C(=O)N3CCOCC3)on2)cc1 ?
LDHA inh: -2.4

How did CC(C)c1ccc(NC(=O)NCc2ccccn2)cc1 do in these assays?
TRHR PAM: -1.6; D1 antag: -33.9*; D1 PAM: 3.5; LDHA inh: -3.2; D1 ag: 4.1; TRHR agonist: 0.2

How did COc1ccccc1Nc1nc2c(S(=O)(=O)c3ccc(C(C)C)cc3)nnn2c2ccsc12 do in these assays?
TRHR PAM: 37.1*; D1 antag: 3.8; D1 PAM: -5.1; LDHA inh: 3.5; D1 ag: 4.0; TRHR agonist: -0.4
